Lassa entry inh – Lassa virus entry inhibition. actives 1.2% (n = 300,000). AID 540256. Potency, µM (top dose mostly 37.9 µM), inactives show at the highest dose activity change, negative = inhibition, most hits filed as inhibitors. Lassa virus pseudotype entry inhibition, cell reporter; calls by dose curve; tested in HEK293 cells; note: potency is the fitted concentration of half-maximal effect; % is set by controls: 0 for no effect and ±100 for the full control effect; nearly all actives have a fitted effect of over 50% in size
CHX counter – counter-screen hit for Shiga toxin inhibitors, cycloheximide. cell reporter, cycloheximide protein synthesis inhibition counterscreen. max response, %. actives 12% (n = 300,000); in the data active = max response mostly above about 13%, no sharp cut-off; inactive = mostly below about 14%; note: read at 38.3 µM for the half of the compounds with a filed dose; 0% is about no effect
FMDV inh – blocks foot and mouth disease virus | FMDV antiviral cell-based qHTS | Potency, µM (series often up to 57.9 µM), for the others: at the top dose activity change, negative = inhibition, usual class: inhibitors | actives 1.2% (n = 410,000) | AID 1159524; calls by dose curve; tested in HEK293T cells; note: read-out not given here; potency is the fitted concentration of half-maximal effect; % is set by controls: 0 for no effect and ±100 for the full control effect; nearly all actives have a fitted effect of over 45% in size
Marburg entry inh – inhibitors of Marburg virus binding or cell entry | Marburg virus pseudotyped entry inhibition, cell reporter | Potency, µM (doses to about 37.8 µM), inactives show at the highest dose activity change, negative = inhibition, hits mostly inhibitors | actives 1.8% (n = 300,000); calls by dose curve; tested in HEK293 cells; note: potency is the fitted concentration of half-maximal effect; % is set by controls: 0 for no effect and ±100 for the full control effect
HCV inh – blocks hepatitis C virus. Huh7.5.1 HCVcc-Cre infection, luciferase reporter, 44 h. Potency, µM (highest dose often 41.8 µM), without a hit: at the highest dose activity change, negative = inhibition, hits mostly inhibitors. actives 3.4% (n = 340,000). AID 651820; active = well fitted inhibition curve with a large enough effect; inconclusive = small, poorly fitted or top-dose-only effect, or another doubt; inactive = no such curve, though single readings can be large or run the other way; note: potency is the fitted concentration of half-maximal effect; % is set by controls: 0 for no effect and ±100 for the full control effect
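1,000 cells/well; 4 h culture; + compound; + HCVcc-Cre (~0.5 moi); 44 h; luciferase substrate, RT 15 min; read 15 sec.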
Shiga toxin inh – blocks Shiga toxin action in Vero cells; Vero cells, Shiga toxin protein synthesis inhibition reporter; AID 2315; inhibition, % at 38.7 µM; actives 9.2% (n = 290,000); in the data active = inhibition mostly above about 28%, no sharp cut-off; inactive = mostly below about 43%; note: 0% is about no effect
* hit, by the source's call; [ ] = dose if it differs, or a comment. Shown are actives, neighbours in structure and some others; about 13% of the full set was active somewhere.

How did CCC(=O)Nc1cccc(-c2ccc(N3CCC(C)CC3)nn2)c1 do in these assays?
CHX counter: 45*; FMDV inh: -74%; HCV inh: -5%; Shiga toxin inh: 64*

How did CCc1ccc2nc(NC(=O)Cn3cnc4ccccc4c3=O)sc2c1 do in these assays?
CHX counter: 29*; FMDV inh: 31%; HCV inh: 12%; Shiga toxin inh: 53*

How did C1=C(c2ccc(-c3ccccc3)cc2)Nc2ncnn2C1c1ccco1 (stereo unspecified) do in these assays?
Lassa entry inh: 21%; CHX counter: 31*; FMDV inh: -23%; Marburg entry inh: inconclusive; HCV inh: 20%; Shiga toxin inh: 92*

How did COc1ccc(NS(=O)(=O)c2cccc(C(=O)OCC(=O)NC3CC3)c2)cc1 do in these assays?
CHX counter: -3; FMDV inh: 22%; HCV inh: 1%; Shiga toxin inh: -15

Results for CC(=O)Nc1ccc(N2CCCCC2)cc1 ?
Lassa entry inh: 7%; CHX counter: 11; Marburg entry inh: 29%; HCV inh: 8%; Shiga toxin inh: 24

What do the screens show for `CC(=O)Nc1nc(=O)c2ccccc2s1`?
Lassa entry inh: -18%; CHX counter: -7; FMDV inh: 0%; Marburg entry inh: 11%; HCV inh: 7%; Shiga toxin inh: 32

What do the screens show for `CCO[C@@H]1OC(C(=O)N2CCN(Cc3ccc4c(c3)OCO4)CC2)=C[C@H](c2ccc3c(c2)OCO3)[C@H]1CCCO`?
CHX counter: -1; FMDV inh: -20%; HCV inh: 2%; Shiga toxin inh: -7

What do the screens show for `C=CCn1cccc(C(=O)Nc2ccc(OCC)cc2)c1=O`?
Lassa entry inh: inconclusive; CHX counter: 35*; FMDV inh: 0%; Marburg entry inh: -48%[46.1 µM]; HCV inh: 11µM*; Shiga toxin inh: 95*

How did COc1ccc(S(=O)(=O)N2CCC(N3CCCC3)CC2)cc1 do in these assays?
CHX counter: -1; FMDV inh: -1%; HCV inh: 11%; Shiga toxin inh: 20

Results for Cc1cnc([N+](=O)[O-])n1CCOC(=O)NC(=O)c1c(F)cccc1F ?
Lassa entry inh: 1%[46.1 µM]; CHX counter: -3; FMDV inh: -2%; Marburg entry inh: 2%[46.1 µM]; HCV inh: 4%; Shiga toxin inh: -23

How did CCC(=O)Nc1cc(ON=C(C)C)cc([N+](=O)[O-])c1 do in these assays?
Lassa entry inh: 2%; CHX counter: -3; FMDV inh: -24%; Marburg entry inh: inconclusive; HCV inh: inconclusive; Shiga toxin inh: -12

Results for CCCCNC(=O)C1CC(c2cccc([N+](=O)[O-])c2)=NO1 (stereo unspecified) ?
CHX counter: 25*; FMDV inh: 45%; HCV inh: 16%; Shiga toxin inh: 83*

What do the screens show for `Cc1ccc(C=Nc2cccnc2N)cc1`?
Lassa entry inh: 25%; CHX counter: 19*; FMDV inh: 39%; Marburg entry inh: 36%; HCV inh: 17%; Shiga toxin inh: 13*

How did CCOC(=O)C1(Cc2cccc(OC)c2)CCCN(C(=O)c2cc(C)[nH]n2)C1 (stereo unspecified) do in these assays?
Lassa entry inh: inconclusive; CHX counter: -5; FMDV inh: 69%; Marburg entry inh: inconclusive; HCV inh: -10%; Shiga toxin inh: -14

What do the screens show for `CC(=O)N1CCN(C(=O)c2cc3ccccc3o2)CC1`?
Lassa entry inh: 2%[46.1 µM]; CHX counter: -3; FMDV inh: 7%; Marburg entry inh: -1%[46.1 µM]; HCV inh: inconclusive; Shiga toxin inh: 28

How did CSc1nc(C)c2c(n1)N(c1cccc(C)c1)CC2 do in these assays?
Lassa entry inh: -2%; CHX counter: 4; FMDV inh: -17%; Marburg entry inh: 1%; HCV inh: 10µM*; Shiga toxin inh: 15

Results for Cc1csc(C(C#N)C(=O)c2cc3ccccc3o2)n1 (stereo unspecified) ?
Lassa entry inh: inconclusive; CHX counter: 25*; FMDV inh: -7%; Marburg entry inh: inconclusive; HCV inh: -11%; Shiga toxin inh: 55*

What do the screens show for `COc1ccccc1NC(=O)NNC(=O)c1ccc2ccccc2c1`?
Lassa entry inh: 7%[46.1 µM]; CHX counter: -3; FMDV inh: 12%; Marburg entry inh: -13%[46.1 µM]; HCV inh: 7%; Shiga toxin inh: -4

How did Cc1ccc(-c2noc(CCCC(=O)NCc3ccco3)n2)cc1 do in these assays?
Lassa entry inh: 0%[46.1 µM]; FMDV inh: -19%; Marburg entry inh: -21%[46.1 µM]

How did N=c1oc2ccccc2cc1-c1nc2ccccc2c(=O)[nH]1 do in these assays?
CHX counter: 14; FMDV inh: 17%; HCV inh: 9%; Shiga toxin inh: 60*

Results for Cc1ccc(O)c(NC(=O)c2cccc(S(=O)(=O)N3CCCCC3)c2)c1 ?
Lassa entry inh: -14%; CHX counter: 13; FMDV inh: -8%; Marburg entry inh: -16%[46.1 µM]; HCV inh: 11µM*; Shiga toxin inh: 27

How did Cc1cc(NC(=O)Nc2ccc3c(ccn3C)c2)sn1 do in these assays?
Lassa entry inh: inconclusive; FMDV inh: 45%; Marburg entry inh: inconclusive; HCV inh: 0.56µM*

How did Cc1cc2nc(N)sc2cc1C do in these assays?
Lassa entry inh: inconclusive; CHX counter: 41*; FMDV inh: 40%; Marburg entry inh: -26%; HCV inh: -15%; Shiga toxin inh: 49*

How did Cc1cccnc1C(NC(=O)C1CCN(Cc2cn(C)c3ccccc23)CC1)c1ccc(Cl)cc1 (stereo unspecified) do in these assays?
FMDV inh: 0%

Results for CC(=O)c1ccc(Nc2cc(C)nc3ccccc23)cc1 ?
Lassa entry inh: inconclusive; CHX counter: 18*; FMDV inh: 8%; Marburg entry inh: 2.8µM*; HCV inh: inconclusive; Shiga toxin inh: 37

What do the screens show for `BrCCOCCOc1ccc2ccccc2c1`?
Lassa entry inh: 9%; CHX counter: 65*; FMDV inh: 41%; Marburg entry inh: -4%; HCV inh: 2%; Shiga toxin inh: 26

Results for Cc1ccc(OCC(=O)Nc2ccc3c(c2)OCO3)c([N+](=O)[O-])n1 ?
Lassa entry inh: inconclusive; CHX counter: 28*; FMDV inh: 48%; Marburg entry inh: -9%; HCV inh: -8%; Shiga toxin inh: 54*

What do the screens show for `O=C(NCCN1CCOCC1)c1cc(-c2cccs2)on1`?
Lassa entry inh: 37%[14.3 µM]; CHX counter: 20*; FMDV inh: 52%; Marburg entry inh: 0%; HCV inh: 1%; Shiga toxin inh: 57*

What do the screens show for `CCN(CC)C(=O)[C@H]1C[C@H](CC(=O)NCCCOC)C(=O)N2CCc3c([nH]c4cc(-c5ccco5)ccc34)[C@]12C`?
FMDV inh: -8%; HCV inh: 13%

Source: PubChem
